# A selection: hits, their analogues and other compounds. The true share with any hit is near 3.2%.
# TROY signal inh = inhibitors of TROY-driven NF-kB signaling, primary screen, Q293 LMP1-TROYcd cells, NF-kB luciferase, uHTS. inhibition, % at 10 µM. Q293 LMP1-TROYcd NF-kB luciferase reporter, 4 h. actives 0.98% (n = 360,000);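 active = compounds whose plate-normalised and pattern-corrected inhibition of the luciferase reporter signal at the single screening dose is 50% or more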
# EWS-Fli block = EWS/Fli-driven NR0B1 reporter inhibitors, primary screen, A673 cells, NR0B1 luciferase, luminescence, MLPCN library; actives 0.67% (n = 350,000); viability-normalised; inhibition, % at 12.6 µM;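 active = mean inhibition of at least 50% after viability correction, with every replicate also passing that limit; inconclusive = mean reaches 50% but only one of two replicates passes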;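 also: firefly luciferase signal divided by Alamar Blue viability fluorescence both relative to DMSO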
# PAX8 inh HTS = inhibitors of PAX8-driven TPO luciferase reporter, primary screen, RMG-I cells, single concentration; SteadyGlo, 24 h; inhibition, % at 12.6 µM; actives 1.2% (n = 360,000); AID 652154, 2013;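 active = mean replicate inhibition at least 60% with every replicate also reaching 60%; inconclusive = only one of the two criteria is met; inactive = mean below 60% and not all replicates reaching 60%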;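 also: luciferase light reporting Pax8 driven TPO promoter activity; plate controls were median of neutral control wells for no effect and mitoxantrone controls for full effect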
# TWEAK-Fn14 inh = inhibitors of TWEAK-Fn14 signaling, primary screen, luciferase reporter cells, uHTS; TWEAK-stimulated Fn14 reporter cells, luciferase luminescence, 8 h; actives 2% (n = 360,000); inhibition, % at 10 µM; in the data active = inhibition above about 50%
# EBV LMP1 NFkB = EBV LMP1-driven NF-kappaB luciferase reporter inhibitors, primary screen, cell-based, luminescence, single point; actives 0.69% (n = 350,000); AID 504558, 2011; LMP1-induced NF-kappaB luciferase reporter cells; inhibition, % at 12.5 µM; in the data active = inhibition above about 41%; inconclusive = no clear call, values can overlap the other calls;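 also: 0% = neutral control wells and 100% = reference inhibitor control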
# LGR2 antag = inhibitors of bursicon-induced LGR2 CRE-luciferase signal, primary screen, cell-based, HEK293, CRE-luciferase reporter, bursicon stimulation; Drosophila bursicon receptor LGR2 (rickets); bursicon-stimulated, 4 h; inhibition, % at 9.99 µM; actives 0.35% (n = 380,000); AID 720647, 2013;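 active = drop in luminescence signal, shown as inhibition above about 50% in the replicate tests, limit read from the data, passing the limit was not always enough; inconclusive = probably only some replicates passing the limit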;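 also: agonist challenge used bursicon conditioned medium at about half maximal strength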
# * marks the source's active call; other numbers are inactive results; ? = inconclusive; . = no result given.
SMILES,TROY signal inh,EWS-Fli block,PAX8 inh HTS,TWEAK-Fn14 inh,EBV LMP1 NFkB,LGR2 antag
CCOc1cc(/C=N/NC(=O)c2nn(C)cc2Br)ccc1OCc1ccccc1Cl,30.0,.,.,57.3*,9.0,8.5
C[C@@H]1CN([C@H](C)CO)C(=O)c2cc(-c3ccncc3)cnc2O[C@H]1CN(C)Cc1cccnc1,.,6.0,.,.,.,1.4
COc1ccc(NC(=O)N(C)C[C@H]2OCCCC[C@@H](C)Oc3ccc(NS(=O)(=O)c4cn(C)cn4)cc3C(=O)N([C@H](C)CO)C[C@@H]2C)cc1,.,-10.7,6.0,.,.,-7.7
O=C(/C=C/Sc1ccccc1)c1ccc(Cl)cc1,30.4,.,.,77.7*,-56.3,.
O=C(Nc1cc(Sc2ccccn2)cc([N+](=O)[O-])c1)c1ccc(Cl)cc1,17.1,.,.,64.9*,-12.6,.
CCCC(=O)Nc1ccc2c(c1)C(=O)N(C)C[C@H](OC)[C@H](C)CN(C(C)=O)[C@@H](C)CO2,.,-1.6,.,.,.,-1.6
COc1ccccc1C(=O)NC(=S)Nc1ccccc1N1CCCC1,77.8*,-20.1,-6.0,75.5*,0.1,4.6
O=C(Nc1ccc(F)cc1)N1CCCCN2[C@H](CO)[C@@H](c3ccc(-c4ccccc4F)cc3)[C@@H]2C1,.,-4.7,5.4,.,.,.
Cc1ccc(-c2nc(NC(=O)c3nn(C)cc3[N+](=O)[O-])sc2C)cc1,27.9,58.3*,.,59.0*,-14.5,44.3
Cc1c(C)n(CC(O)CN2CCN(C)CC2)c2ccccc12 (configuration not stated),8.3,0.2,22.5,-9.9,59.9*,-5.4
COCC(=O)N(C)C[C@@H]1Oc2cc(C#C[C@@H](C)O)ccc2S(=O)(=O)N([C@@H](C)CO)C[C@@H]1C,.,-10.2,.,.,.,-6.9
O=C(NCCc1ccccc1)[C@H]1[C@H](CO)[C@H]2Cn3c(cccc3=O)[C@H]2N1Cc1ccccc1,.,3.7,.,.,.,-12.9
O=C(Nc1ccc(OC(F)(F)F)cc1)Nc1cccc([N+](=O)[O-])c1,24.0,.,59.7,56.4*,9.3,-15.9
COc1cccc(S(=O)(=O)N(C)C[C@@H]2OCc3ccccc3-c3ccccc3C(=O)N([C@@H](C)CO)C[C@@H]2C)c1,.,0.3,91.2*,.,.,22.1
O=C(Nc1cccc2c1CCCC2)c1ccc(Cl)c([N+](=O)[O-])c1,-21.8,.,16.7,13.0,0.3,-9.7
COc1cccc(CNC(=O)C2CCN(c3cnccn3)CC2)c1,14.8,.,4.4,11.3,-13.7,.
CNC(=O)C[C@@H]1CC[C@H]2[C@@H](COC[C@@H](O)CN2S(=O)(=O)c2ccc(Oc3ccccc3)cc2)O1,.,-4.2,-10.4,.,.,9.9
COc1ccc(CNC(=O)COc2ccc(C(=O)c3ccc(F)cc3)cc2)cc1,11.4,14.4,8.6,28.2,-3.4,3.0
C[C@@H]1CN([C@H](C)CO)S(=O)(=O)c2ccc(C#C[C@@H](C)O)cc2O[C@@H]1CN(C)C(=O)Nc1ccccc1,.,-17.1,-6.8,.,.,15.1
CCOC(=O)c1c(C)oc2c1cc(O)c1ccccc12,26.9,.,.,74.0*,9.6,.
Cc1ccccc1Oc1cc(NC(=O)CCCn2nc(C)c([N+](=O)[O-])c2C)cc([N+](=O)[O-])c1,42.8,.,26.3,63.3*,10.4,-4.0
C[C@H](CO)N1C[C@H](C)[C@@H](CN(C)C(=O)Cc2ccccc2)OCCCC[C@H](C)Oc2ccc(NS(=O)(=O)c3cn(C)cn3)cc2C1=O,.,-1.2,-4.7,.,.,8.9
Cc1cccc2cc(/C=N/NC(=O)c3ccncc3)c(Cl)nc12,-12.6,7.2,15.3,-7.0,2.9,-17.4
COc1cc(/C=N/Nc2nc3c(c(=O)n(C)c(=O)n3C)n2Cc2ccccc2)ccc1OC(=O)c1ccco1,42.4,31.5,48.0,71.7*,5.5,51.4*
Cc1ccsc1/C=C1\SC(N)=NC1=O,-55.5,.,.,-34.3,50.0*,.
SMILES,TROY signal inh,EWS-Fli block,PAX8 inh HTS,TWEAK-Fn14 inh,EBV LMP1 NFkB,LGR2 antag
COc1ccc(-c2ccc([C@H]3[C@@H](CO)N4C(=O)CNC[C@@H]34)cc2)cc1,.,0.6,.,.,.,-16.8
CC1CC(C)(C)Nc2ccc(OC(=O)c3ccco3)cc21 (configuration not stated),49.2,.,.,89.1*,25.2,.
COc1ccc2nc3c(cc2c1)c(NC(=O)c1cccs1)nn3CC(C)C,3.8,.,.,51.2*,-145.5,.
CC(C)c1ccc(NC(=O)c2ccc(-c3ccnn3C)c3ccoc23)cc1,32.7,.,.,78.8*,.,.
COc1ccc(-[n+]2c(C)cc(/C=C3\Sc4ccccc4N3C)cc2C)cc1,29.3,36.6,79.8*,5.3,-7.4,-0.7
Cc1ccc(NS(=O)(=O)c2cc(Br)cnc2N)c(Cl)c1,9.6,-7.1,3.3,15.4,6.4,-1.4
O=C(N[C@H]1CC[C@H](CCNS(=O)(=O)c2ccc(Cl)cc2)O[C@H]1CO)c1cnccn1,.,-0.6,13.4,.,.,18.7
COCC(=O)N1[C@@H]2c3ccc(/C=C/c4ccccc4)c(=O)n3C[C@H]1[C@H](CO)[C@H]2C(=O)N1CCCCC1,.,3.6,3.0,.,.,-4.8
Cc1nc2c(-c3ccc(F)cc3)cnn2c(N)c1-c1ccccc1,93.6*,32.3,-22.0,104.2*,14.7,64.0*
Cc1nnc(Sc2cc(NCCCO)c([N+](=O)[O-])c3nonc23)s1,9.6,1.8,75.3*,-5.0,-1.1,8.4
CC(C)NC(=O)Nc1ccc2c(c1)C(=O)N([C@H](C)CO)C[C@@H](C)[C@H](CN(C)Cc1ccc(Oc3ccccc3)cc1)O2,.,11.2,1.6,.,.,-23.1
COCC(=O)Nc1ccc2c(c1)[C@@H]1C[C@H](CC(=O)NCCc3ccccc3)O[C@@H](CO)[C@@H]1O2,.,-1.2,12.5,.,.,-3.3
CC(C)C(=O)Nc1ccc2c(c1)C(=O)N(C)[C@@H]1CC[C@@H](CC(=O)Nc3ccccc3)O[C@@H]1CO2,.,.,-8.9,.,.,14.9
COc1ccc(C2NCCc3c2[nH]c2ccccc32)cc1COc1ccc(F)cc1 (configuration not stated),-9.9,78.2*,22.5,-15.4,-10.3,.
C[C@H]1CCCCO[C@H](CN(C)S(=O)(=O)c2ccc(F)cc2)[C@@H](C)CN([C@@H](C)CO)C(=O)c2cc(NS(=O)(=O)c3ccc(Cl)cc3)ccc2O1,.,7.4,89.0*,.,.,7.2
COc1cc(/C=N/NC(=O)c2ccc(COc3cc(C)ccc3C(C)C)cc2)cc(OC)c1O,9.0,.,?,33.0,19.9,-40.3
O=C(C[C@@H]1CC[C@H](NC(=O)C2CC2)[C@H](CO)O1)Nc1ccccc1,.,.,.,.,.,-10.5
CCc1ccc(NC(=O)c2cnn3ccccc23)cc1,53.3*,71.3*,81.7*,93.3*,34.6,.
C[C@@H]1CN([C@H](C)CO)C(=O)c2cccc(NC(=O)C3CCCCC3)c2O[C@@H]1CN(C)C(=O)Nc1ccccc1,.,4.4,-9.3,.,.,0.0
Cc1ccc2nc(-c3ccccn3)[nH]c2c1,37.3,44.3,-31.7,79.8*,40.7*,82.1*

# Screening results deposited in PubChem BioAssay by several laboratories.
